Assay results published in PubChem BioAssay (NCI).
This is part of a sample that, as a whole, favours compounds with a hit. Of some 83,000 tested, about 20% had one in any assay.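 Testing used 96-well plates and a 48-hour single-concentration exposure. Example: -40 means 40% of the starting cells died.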 Unmarked numbers belong to inactive results. Active and inactive are the calls of the source. The calls were made as follows: active = growth percent below 10; inactive = the rest.

Columns and labels:
Assay in all cases: NCI-60 one-dose screen, 48 h (100 = growth as untreated, 0 = no growth, -100 = all killed)
Details in all cases: 10 µM unless noted
HCT-15 colon = tested on: HCT-15 colon
HT29 colon = tested on: HT29 colon
SNB-75 CNS = tested on: SNB-75 CNS
SNB-19 CNS = tested on: SNB-19 CNS
U251 CNS = tested on: U251 CNS
PC-3 prostate = tested on: PC-3 prostate
SK-MEL-5 melanoma = tested on: SK-MEL-5 melanoma
UACC-62 melanoma = tested on: UACC-62 melanoma
LOX IMVI melanoma = tested on: LOX IMVI melanoma
SK-MEL-28 melanoma = tested on: SK-MEL-28 melanoma
SK-MEL-2 melanoma = tested on: SK-MEL-2 melanoma
EKVX NSCLC = tested on: EKVX NSCLC
SN12C renal = tested on: SN12C renal
UO-31 renal = tested on: UO-31 renal
TK-10 renal = tested on: TK-10 renal
CAKI-1 renal = tested on: CAKI-1 renal
A498 renal = tested on: A498 renal
CCRF-CEM leukemia = tested on: CCRF-CEM leukemia
ACHN renal = tested on: ACHN renal
MOLT-4 leukemia = tested on: MOLT-4 leukemia

| SMILES | growth (HCT-15 colon) | growth (HT29 colon) | growth (SNB-75 CNS) | growth (SNB-19 CNS) | growth (U251 CNS) | growth (PC-3 prostate) | growth (SK-MEL-5 melanoma) | growth (UACC-62 melanoma) | growth (LOX IMVI melanoma) | growth (SK-MEL-28 melanoma) | growth (SK-MEL-2 melanoma) | growth (EKVX NSCLC) | growth (SN12C renal) | growth (UO-31 renal) | growth (TK-10 renal) | growth (CAKI-1 renal) | growth (A498 renal) | growth (CCRF-CEM leukemia) | growth (ACHN renal) | growth (MOLT-4 leukemia) |
| --- | --- | --- | --- | --- | --- | --- | --- | --- | --- | --- | --- | --- | --- | --- | --- | --- | --- | --- | --- | --- |
| O=C(O)c1cn(C2CC2)c2cc(N3CCN(C(=O)Nc4nc(-c5ccc(Cl)cc5)cs4)CC3)c(F)cc2c1=O | 7.05% (active) | 5.06% (active) | 9.36% (active) | 23.9% | 10.8% | -2.99% (active) | -60.3% (active) | -4.17% (active) | -66.8% (active) | 39.4% | -18.9% (active) | 19.6% | 7.2% (active) | 2.13% (active) | 21.8% | 17.1% | -3.82% (active) | 13.6% | – | – |
| COc1ccc(-c2cc(-c3cc(OC)c(OC)c(OC)c3)nc(N3CCOCC3)c2C#N)cc1 | 66.6% | 76.1% | 72.3% | 86.7% | 64.5% | 62.7% | 75.3% | 57.5% | 74.7% | 56.8% | 76.1% | 64.9% | 81% | 63.7% | 100% | – | 76.7% | 89.9% | 68.3% | 56.7% |
| O=C(O)C(c1ccccc1)N1C(=O)CSC1=S (configuration not stated) | 103% | 106% | 72.8% | 102% | 96.4% | 101% | 102% | 97.7% | 97.2% | 99.5% | 102% | 98% | 97% | 94.3% | 95.7% | – | 83.9% | 105% | 102% | 99.9% |
| CCOC(=O)C1=C(N)Oc2c(sc3c(CC)cccc23)C1c1ccc(F)cc1 (configuration not stated) | 22.4% | 40.4% | -2.89% (active) | 35% | 40.6% | 26.1% | 61.1% | 22% | 35% | 53.8% | 52.1% | 64.1% | 49.1% | 36.2% | 99.1% | 4.96% (active) | -3.69% (active) | 27.6% | – | – |
| COc1cc(C(=O)c2cnc(-c3c[nH]c4cccc(C)c34)[nH]2)cc(OC)c1OC | 12% | 6.72% (active) | 20.3% | 37.9% | 17.7% | 19.4% | -30.7% (active) | 32.6% | 24.9% | 59.3% | 35% | 29.7% | 28.1% | 17% | 43.8% | – | -12% (active) | 6.39% (active) | 26.4% | 8.85% (active) |
| CCOC(=O)Cn1c(C)c(/C=N/NC(=O)c2cc3c(ccc4ccccc43)o2)c2ccccc21 | 11% | 3.63% (active) | 2.97% (active) | 18% | 15.9% | 10.5% | 7.35% (active) | 35.4% | 24.9% | 45.2% | 44.1% | 41.1% | 34.4% | 40.2% | 58.8% | – | -6.48% (active) | 11.3% | 28.4% | 18.7% |
| Cc1nc(/N=C(\N)NC(=O)Nc2cccc(Cl)c2)sc1C | 32% | 30.2% | 21.9% | 83.2% | 83.5% | 81.5% | 80.2% | 60.5% | 68.8% | 69% | 72% | 68.3% | 86.4% | 84% | 111% | 48.6% | 42.4% | 68.4% | – | 58.4% |
| Cc1onc2c(-c3ccccc3)n[nH]c(=O)c12 | 104% | 90.4% | 83% | 90.3% | 97.6% | 90.5% | 105% | 95.3% | 104% | 108% | 135% | 62.8% | 101% | 106% | 78.9% | 74.1% | 90.2% | 106% | – | 76% |
| CC(=O)c1ccc(Nc2nc(C(C)=O)c(C)s2)cc1 | 97.4% | 100% | 73.6% | 97.5% | 100% | 95.3% | 99.9% | 96.1% | 99.9% | 103% | 105% | 93.2% | 103% | 92.1% | 112% | – | -17.9% (active) | 90.9% | 100% | 100% |
| O=C1/C(=C/c2ccc(F)cc2)Sc2c(Br)cccc21 | 75.8% | 100% | 87.7% | 95.6% | 70.4% | 70.4% | 88.1% | 55.7% | 82% | 110% | 63.5% | 87.9% | 62.7% | 42% | 111% | – | 92.9% | 86.2% | 76.5% | 81.5% |
| c1ccc2c(-c3nc(-c4c[nH]c5ccncc45)cs3)c[nH]c2c1 | 6% (active) | 2.05% (active) | 57.6% | 86.5% | -14.9% (active) | 46.7% | 51.1% | 87.1% | -76% (active) | -89.8% (active) | 97.8% | 35% | 68.9% | 44.4% | 56.4% | – | 85.5% | 2.54% (active) | 23.5% | 30% |
| O=c1c2cc(F)ccc2sc2c(N3CCNCC3)nc3ccccc3c12 | -40.7% (active) | -37.7% (active) | 70.2% | 65.3% | -24.2% (active) | 48.7% | 76.8% | 59.5% | -99.1% (active) | 57.7% | 103% | 72.5% | 61.7% | 28.8% | 58.8% | – | 30.3% | -27.5% (active) | 7.74% (active) | -33.5% (active) |
| COc1ccc(S(=O)(=O)n2c3ccccc3n3ncc(-c4nnc(C)o4)c23)cc1 | 20.3% | 11.2% | 14.1% | 23% | 31.6% | 36.5% | 21.3% | 27.3% | 36.8% | 65.3% | 67% | 31.7% | 38.3% | 44.8% | 76.1% | – | -8.11% (active) | 11.7% | 45.7% | 24.1% |
| CN(C)CCN1CCN(c2ncccc2C2Nc3ccccc3-n3cccc32)CC1 (configuration not stated) | 101% | 101% | 88.3% | 106% | 105% | 102% | 104% | 105% | 99.9% | 105% | 124% | 102% | 101% | 77.8% | 103% | – | 86.7% | 102% | 105% | 98.2% |
| O=C(CCCCCCSc1nc(-c2ccccc2)cc(-c2ccccc2)n1)NO | 32.6% | 8.32% (active) | 21.2% | 47.3% | 35% | 49.7% | 9.17% (active) | 12.8% | 3.67% (active) | 39.9% | 74% | 57.1% | 70.1% | 22.3% | 27.2% | – | 50% | 2.47% (active) | 23% | 5.23% (active) |
| O=C(Nc1ccc(Br)cc1F)c1cc(Br)ccc1O | 4.49% (active) | 59.3% | 1.84% (active) | 19.6% | 13.8% | 11.9% | -93.7% (active) | -31.4% (active) | 6.99% (active) | 8.29% (active) | -25.4% (active) | 9.76% (active) | -10.9% (active) | -11% (active) | 15.3% | – | -42% (active) | 20.9% | -0.439% (active) | 1.26% (active) |
